Screening data (PubChem BioAssay)
Most compounds without a hit are left out; they make up all but 10% or so of the library.
HP1b binding inh: inhibitors of HP1-beta chromodomain binding to methylated histone tails; AID 540317; P83916; Potency, µM (titrated, usually from 114 µM), for the others: at the top dose activity change, negative = inhibition, usual class: inhibitors; 0.56% of 390,000 active; AlphaScreen HP1-beta / biotin-H3K9me3 peptide binding; further: nearly all actives have a fitted effect of over 70% in size
Target sequence (P83916 whole entry, looked up): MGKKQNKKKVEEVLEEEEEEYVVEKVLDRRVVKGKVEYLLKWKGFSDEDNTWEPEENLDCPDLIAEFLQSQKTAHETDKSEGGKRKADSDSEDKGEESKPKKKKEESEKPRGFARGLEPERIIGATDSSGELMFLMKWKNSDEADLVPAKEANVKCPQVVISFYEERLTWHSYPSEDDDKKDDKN
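AlphaScreen: HP1-beta (50 nM) preformed 30 min with biotin-H3(1-18)K9me3 peptide (50 nM) in PBS pH 7.4, 0.01% Tween-20. Compound added for 30 min at RT, then streptavidin donor/nickel chelate acceptor beads (10 ug/mL) for 30 min.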
JMJD2A Tudor: inhibitors of human JMJD2A Tudor domain; O75164; AlphaScreen JMJD2A-Tudor / H3K4me3 peptide binding; Potency, µM (top dose mostly 114 µM), without a hit: top-dose activity change, negative = inhibition, most hits filed as inhibitors; 4.4% of 390,000 active; AID 504339; further: on the % scale 0 is the no-effect control and ±100 the full control effect; nearly all actives have a fitted effect of over 50% in size
G9a inh: G9a (human) methyltransferase inhibition. 8.8% of 350,000 active. G9a H3K9 monomethylation, AlphaScreen, 2 h. Potency, µM (top dose mostly 102 µM), for the others: at the top dose activity, negative = inhibition, hits mostly inhibitors. Q96KQ7. AID 504332; further: on the % scale 0 is the no-effect control and ±100 the full control effect; nearly all actives have a fitted effect of over 75% in size
Target sequence (Q96KQ7 913-1193 limits assumed): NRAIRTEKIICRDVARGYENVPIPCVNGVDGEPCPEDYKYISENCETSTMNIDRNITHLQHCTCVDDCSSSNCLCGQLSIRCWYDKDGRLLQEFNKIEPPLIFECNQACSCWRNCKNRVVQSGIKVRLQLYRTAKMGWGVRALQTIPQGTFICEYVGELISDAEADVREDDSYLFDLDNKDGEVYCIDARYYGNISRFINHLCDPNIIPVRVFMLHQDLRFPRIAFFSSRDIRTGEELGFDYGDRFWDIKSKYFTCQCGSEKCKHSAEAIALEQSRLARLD
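Signal arises when biotinylated H3K9 peptide, once monomethylated, bridges streptavidin donor and antibody-captured acceptor beads. Enzyme at 20 nM was preincubated 15 min with test compounds; peptide 500 nM and SAM 20 uM then reacted for 2 h.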
BAZ2B block: BAZ2B (human) inhibition; AlphaScreen BAZ2B-H3K14Ac peptide displacement; Potency, µM (top dose mostly 114 µM), for inactives: at the highest dose activity change, negative = inhibition, usual class: inhibitors; AID 504333; Q9UIF8; 4.4% of 360,000 active; further: on the % scale 0 is the no-effect control and ±100 the full control effect; nearly all actives have a fitted effect of over 60% in size
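Multi-concentration screen (max 110 uM) measuring displacement of acetylated histone H3 peptide from BAZ2B by AlphaScreen, using 50 nM protein, 50 nM peptide and 10 ug/mL streptavidin donor plus Ni-chelate acceptor beads.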
GLS inhibitor: glutaminase GLS (human) inhibition; O94925; GLS enzymatic activity, qHTS titration; Potency, µM (doses to about 45.5 µM), for the others: top-dose activity change, negative = inhibition, most hits filed as inhibitors; 0.21% of 410,000 active; further: on the % scale 0 is the no-effect control and ±100 the full control effect
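Human kidney-isoform GLS in 45 mM KH2PO4 pH 8.2, 0.02% Tween-20, with compound, started with 1mM L-Glutamine (added stock). Glutamate oxidase/HRP/Amplex red coupled fluorescence read at start and after 30 min at RT.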
* marks the source's active call; other numbers are inactive results; ? = inconclusive; / = no result given; [ ] = remark or other dose. The call rests on the fitted dose curve; in most records, active means well fitted curve in the direction sought with a large enough effect; inconclusive means small, poorly fitted or top-dose-only effect, or another doubt; inactive means no such curve, though single readings can be large; an effect the other way counts as inactive or inconclusive. Potency means the concentration at half of the fitted maximal effect.

SMILES	HP1b binding inh	JMJD2A Tudor	G9a inh	BAZ2B block	GLS inhibitor
O=[N+]([O-])c1ccccc1/C=N/Nc1nc(N2CCCC2)nc(N2CCCC2)n1	7%	-33%	-26%	-38%	-4%
CCOC(=O)c1c(NC(=O)Cn2cnc([N+](=O)[O-])n2)sc2c1CCCC2	-10%	-16%	45µM*	8%	6%
Cc1ccc(NC(=O)COC(=O)CCCC2=NS(=O)(=O)c3ccccc3N2)cc1C	39%	1%	21%	-16%	1%
O=C1C=C(Nc2ccccc2O)c2ccccc2C1=O	-38%	?	45µM*	45µM*	27%
CCN(CC)c1ccc(Nc2nc(Cl)ncc2Br)cc1	?	28µM*	10µM*	35µM*	37%
C=CCOc1c(Br)cc(/C=N/Nc2ccc(C(=O)O)cc2)cc1OCC	2%	-27%[57.1 µM]	3.2µM*	-5%	-9%
CN1CC=C2C(C#N)=C(N)C(C#N)(C#N)C(CCc3ccccc3)C2C1 (stereo unspecified)	19%	-33%	-6%[59 µM]	-2%	-6%
Cc1nc2ncnn2c(N2CCN(C(=O)Cc3cccs3)CC2)c1C	-13%	?	-25%[59 µM]	50µM*	-3%
FC(F)(F)c1ccccc1NC(=S)N1CCCCCC1	51%	-11%	/	-1%	-5%
CC1=Nc2cccc3cccc(c23)N1	?	?	25µM*	-5%	-6%
CCN(CC)c1ccc(/C=N/OCC(=O)N2CCCc3ccccc32)cc1	?	?	40µM*	?	7%
O=C(c1ccco1)N1CCN(C(=O)c2cc3c(s2)-c2ccccc2OC3)CC1	58%	-4%	45µM*	?	0%
O=C(/C=C/c1ccccc1[N+](=O)[O-])N1CCCCC1	17%	-23%	-42%	/	-4%
O=C(NC1CCN(Cc2ccccc2)CC1)c1ccc(Cn2c(=O)c3ccccc3n(Cc3ccccc3)c2=O)cc1	30%	-14%	-4%[59 µM]	-14%	6%
O=C(O)C1CCCCC1C(=O)Nc1ccc2c(c1)OCCO2 (stereo unspecified)	16%	-15%	2.5µM*	-1%	6%
COc1cccc2cc(C(=O)C3=C(O)C(=O)N(Cc4ccco4)C3c3cccnc3)oc12 (stereo unspecified)	10%	79µM*	?	-6%	15%
O=C(NCc1ccco1)C1CCN(C(=O)Cc2ccccc2)CC1	29%	2%	4%[12.7 µM]	-4%	12%
COc1cc(C(=O)NC(=S)Nc2ccc(N3CCCC3)cc2)cc(OC)c1OC	10%	-31%	32µM*	?	2%
CN(C)CCNC(=O)c1scc2c1CCCC2	25%	89µM*	/	?	-2%
CCCCCCCCCCOCC(O)CN (stereo unspecified)	/	/	1%[12.7 µM]	/	-7%
CC(C)C[C@@H](CN)NC(=O)c1nc[nH]c1C(=O)N[C@@H](Cc1c[nH]c2ccccc12)C(=O)CNC[C@H](C)NC(=O)c1nc[nH]c1C(=O)N[C@@H](C)C(=O)O	14%	56µM*	/	/	?
CCOc1ccc(S(=O)(=O)Nc2nc3ccccc3nc2Nc2ccc(N3CCOCC3)cc2)cc1	?	50µM*	10µM*	28µM*	12%
O=C(C[n+]1cc(-c2ccc(F)cc2)n2c1CCC2)Nc1nc(-c2ccccc2)cs1	8%	-31%	-11%[59 µM]	-28%	11%
COc1ccc(CNC(=O)CN(C)S(=O)(=O)c2ccc3[nH]c4c(c3c2)CCCC4)cc1	-14%	?	?	?	7%
C[N+]1(CCCCSc2ccc(O)cc2)CCCCC1	3%	-3%	?	?	?
SMILES	HP1b binding inh	JMJD2A Tudor	G9a inh	BAZ2B block	GLS inhibitor
CCn1cc(C(=O)O)c(=O)c2cnc(N3CCN(C(=S)NC(=O)c4ccc(F)c(F)c4)CC3)nc21	43%	-1%	?	-2%	14%
CCOC(=O)c1ccc(S(=O)(=O)N2CCN(CCC#N)CC2)cc1	41%	1%	?	6%	1%
CN1CCN(c2ccc([N+](=O)[O-])cc2NC(=O)c2ccco2)CC1	20%	-14%	13%	-3%	3%
C=C(C)CNC(=S)N/N=C\c1ccc2c(c1)OCO2	-15%	-7%[11.4 µM]	-36%[59 µM]	-23%	60%
O=C(NCc1ccccn1)C(=O)NN=C1CCCCCCCCCCC1	35%	-7%	4%	-22%	0%
CC(C)(C)NC(=O)NC(=O)CSc1nnc(COc2ccccc2Cl)o1	23%	-12%	?	-36%	6%
